Experimental findings from PubChem BioAssay AID651592 (Sanford-Burnham Center for Chemical Genomics, 2012) are described below.

The source made the active and inactive calls.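 Rule for the calls: active = NF-kB reporter IC50 at most 10 µM, IL-8 IC50 within fivefold of it with bacterial filtrate but not with TNF-alpha; inactive = the rest.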

Sequence of Interleukin-8 (Homo sapiens) (P10145 whole entry, looked up): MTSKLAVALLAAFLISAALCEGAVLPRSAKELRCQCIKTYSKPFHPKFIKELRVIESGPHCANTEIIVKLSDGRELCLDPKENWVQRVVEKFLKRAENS

The experiment has as its target Interleukin-8 (Homo sapiens) (UniProt P10145). Nature of the experiment: inhibitors of NFkB activation in CF airway cells, SAR follow-up, KKLEB cells, panel, IL8 HTRF, NFkB-GFP (AID 651592).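 Note: immortalized cystic fibrosis airway epithelial KKLEB cells with an NF-kB GFP reporter.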 The settings on record: PAF/TNFa-induced NFkB-GFP / IL8 HTRF, mean of runs. Background: In TR-FRET formats the signal depends on donor and acceptor labels being close together.
Regarding `O=C(Nc1ccc(N2CCN(C(=O)c3ccccc3F)CC2)cc1)c1ccncc1`, the call was active.

Consider `O=C(Nc1ccc(N2CCN(C(=O)c3ccc(F)cc3)CC2)cc1)c1ccccn1`, for which the result was active.

As to `O=C(Nc1ccc(N2CCN(C(=O)c3ccccc3Cl)CC2)cc1)c1cccnc1`, the molecule was classed as active.

Regarding `O=C(Nc1ccc(N2CCN(C(=O)c3ccccc3Cl)CC2)cc1)c1cc(Br)cc(Br)c1`, the outcome was active.

Turning to `CCOc1ccc(NCc2cc3c(C(C)(C)C)nn(-c4ccc(Cl)cc4)c3[nH]c2=O)cc1`, the call was active.

In the case of `O=C(Nc1ccc(N2CCN(C(=O)c3ccccc3)CC2)cc1)c1cccnc1`, the outcome was active.

As to `O=C(Nc1ccc(N2CCN(C(=O)c3ccccc3Cl)CC2)cc1)c1ccccn1`, the call was active.

In the case of `O=C(Nc1ccc(N2CCN(C(=O)c3ccc(F)cc3)CC2)cc1)c1cccnc1`, the outcome was active.

In the case of `O=C(Nc1ccc(N2CCN(C(=O)c3ccccc3F)CC2)cc1)c1cccc(Br)c1`, the molecule was classed as active.

For the molecule `CCOc1ccc(NCc2cc3c(C)nn(-c4ccccc4)c3[nH]c2=O)cc1`, the result was active.

Turning to `O=C(Nc1ccc(N2CCN(C(=O)c3ccccc3)CC2)cc1)c1ccccc1`, the molecule was classed as active.

Regarding `O=C(Nc1ccc(N2CCN(C(=O)c3ccccc3F)CC2)cc1)c1ccccn1`, the result was active.

In the case of `CCOc1ccc(NCc2cc3c(-c4ccc(OC)c(OC)c4)nn(-c4ccccc4)c3[nH]c2=O)cc1`, the call was active.

On to `O=C(Nc1ccc(N2CCN(C(=O)c3ccc(F)cc3)CC2)cc1)c1cc(Br)cc(Br)c1`, for which the result was active.

For `O=C(Nc1ccc(N2CCN(C(=O)c3ccccc3Cl)CC2)cc1)c1ccncc1`, the molecule was classed as active.

In the case of `O=C(Nc1ccc(N2CCN(C(=O)c3ccccc3F)CC2)cc1)c1cc(Br)cc(Br)c1`, the outcome was active.

Consider `O=C(Nc1ccc(N2CCN(C(=O)c3ccccc3Cl)CC2)cc1)c1cccc(Br)c1`, for which the molecule was called active.

For `Cc1ccc(NCc2cc3c(C(C)(C)C)nn(-c4ccccc4)c3[nH]c2=O)cc1`, the molecule was classed as active.

In the case of `O=C(Nc1ccc(N2CCN(C(=O)c3ccc(F)cc3)CC2)cc1)c1cccc(Br)c1`, the molecule was called active.

As for `Cc1ccc(CNCc2cc3c(C(C)(C)C)nn(-c4ccccc4)c3[nH]c2=O)cc1`, the molecule was called active.

Turning to `O=C(Nc1ccc(N2CCN(C(=O)c3ccccc3Cl)CC2)cc1)c1ccccc1`, the call was inactive.

For `O=C(Nc1ccc(N2CCN(C(=O)c3ccccc3)CC2)cc1)c1ccccn1`, the molecule was called active.

For the molecule `O=C(Nc1ccc(N2CCN(C(=O)c3ccccc3F)CC2)cc1)c1cccnc1`, the call was active.

On to `O=C(Nc1ccc(N2CCN(C(=O)c3ccccc3Cl)CC2)cc1)c1cncc(Br)c1`, for which the call was active.

Turning to `CCOc1ccc(NCc2cc3c(C(C)(C)C)nn(-c4ccccc4)c3[nH]c2=O)cc1`, the outcome was active.

Regarding `O=C(Nc1ccc(N2CCN(C(=O)c3ccccc3F)CC2)cc1)c1ccccc1`, the call was active.

For the molecule `O=C(Nc1ccc(N2CCN(C(=O)c3ccccc3)CC2)cc1)c1cc(Br)cc(Br)c1`, the result was active.

As to `O=C(Nc1ccc(N2CCN(C(=O)c3ccccc3)CC2)cc1)c1cccc(Br)c1`, the result was active.

Take `O=C(Nc1ccc(N2CCN(C(=O)c3ccc(F)cc3)CC2)cc1)c1ccccc1`: the molecule was called active.

For the molecule `O=C(Nc1ccc(N2CCN(C(=O)c3ccccc3)CC2)cc1)c1ccncc1`, the molecule was called active.

On to `O=C(Nc1ccc(N2CCN(C(=O)c3ccccc3)CC2)cc1)c1cncc(Br)c1`, for which the outcome was active.

With `O=C(Nc1ccc(N2CCN(C(=O)c3ccc(F)cc3)CC2)cc1)c1cncc(Br)c1`, the molecule was called active.

In the case of `O=C(Nc1ccc(N2CCN(C(=O)c3ccc(F)cc3)CC2)cc1)c1ccncc1`, the result was active.

Take `CCOc1ccc(NCc2cc3c(-c4ccc(F)cc4)nn(-c4ccccc4)c3[nH]c2=O)cc1`: the molecule was called active.
